CD40 NFkB inh: CD40 pathway inhibition in BL2 cells; BL2 NF-kB luciferase reporter, CD40L-induced, 4 h; inhibition, % at 10 µM; 83,000 tested, 0.94% active; AID 1053188;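 active = mean inhibition of at least 50% with a set share of replicates also reaching that level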;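 also: 0% = neutral control wells and 100% = IKK inhibitor VII at 50 µM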
* hit, by the source's call; [ ] = dose if it differs, or a comment. The full list was thinned out, with hits kept by preference.

`O=C(c1ccc(F)cc1)N1C[C@@H]2N[C@H](C1)C2c1ccc(-c2ccccc2F)cc1` (stereo not given in full) gave CD40 NFkB inh 4[25 µM].
`CCCNC(=O)[C@@H]1[C@@H](CO)[C@@H]2Cn3c(cccc3=O)[C@@H]2N1C(=O)C1CCC1` gave CD40 NFkB inh 1.
`c1ccc(-c2nnc(-c3ccccn3)nn2)nc1` gave CD40 NFkB inh 49*.
Cc1nc2sccn2c(=O)c1CCN1CCC(=C(c2ccc(F)cc2)c2ccc(F)cc2)CC1 was read as CD40 NFkB inh 27*.
`C[C@H]1CN([C@@H](C)CO)C(=O)CCCn2cc(nn2)CO[C@H]1CN(C)C(=O)Nc1ccc(N2CCN(C)CC2)cc1` gave CD40 NFkB inh -12.
Screening Cc1ccc(OCc2cc(C(=O)N3CCc4sccc4C3)no2)cc1C returned CD40 NFkB inh 38*.
`O=C1c2ccccc2S(=O)(=O)N1Cc1nc2ccccc2s1` gave CD40 NFkB inh 70*.
`CCOC(=O)C1CCN(C(=O)c2cccs2)CC1` gave CD40 NFkB inh 9.
O=C(NCc1ccccn1)C1CCN(S(=O)(=O)c2ccccc2)CC1 was read as CD40 NFkB inh 9.
For O=S(=O)(Nc1cccnc1)c1ccc2c(c1)OCCO2 the results were CD40 NFkB inh 3.
`O=C(/C=C/c1cccc([N+](=O)[O-])c1)OCC(=O)c1ccccc1` gave CD40 NFkB inh -5.
`Cc1ccc(C=C2C=C(c3ccccc3)OC2=O)cc1` gave CD40 NFkB inh -33.
CC(C)NC(=O)N(C)C[C@@H]1Oc2ccccc2CC(=O)N(C)C[C@H]1C was read as CD40 NFkB inh 18.
`CO/N=C(\Cn1ncc(N2CCOCC2)c(Br)c1=O)c1ccc(Cl)cc1` gave CD40 NFkB inh 25.
CCCNC(=O)[C@@H]1[C@@H](CO)[C@@H]2Cn3c(ccc(-c4ccc(F)cc4)c3=O)[C@@H]2N1CC1CC1 was read as CD40 NFkB inh -15[25 µM].
CCOC(=O)Cn1cnc2sc3c(c2c1=O)CCC3 was read as CD40 NFkB inh 56*.
Screening CN(C)C(=O)c1cccc(-c2ccc([C@H]3[C@@H](CO)N(C(=O)C4CCCC4)[C@H]3C#N)cc2)c1 returned CD40 NFkB inh 11.
C[C@H]1CN([C@@H](C)CO)C(=O)c2c(c3ccccc3n2C)-c2ccccc2CO[C@@H]1CN(C)S(C)(=O)=O was read as CD40 NFkB inh -12.
COc1ccccc1OCC(=O)O was read as CD40 NFkB inh 7.
For COC(=O)c1nn(-c2ccc(-c3ccccc3)cc2)cc1O the results were CD40 NFkB inh 70*.
O=S(=O)(NCCc1nc2ccccc2[nH]1)c1ccccc1 was read as CD40 NFkB inh 9.
Screening COc1ccc2c3c(n(C)c2c1)[C@H](CO)N(C(=O)Nc1ccc(F)cc1)CC31CCN(C(=O)c2ccc3c(c2)OCO3)CC1 returned CD40 NFkB inh 65*[25 µM].
Screening O=C(Cc1ccccn1)N1CC(=O)N2[C@H](CO)[C@H](c3ccc(C#CC4CCCC4)cc3)[C@H]2C1 returned CD40 NFkB inh 4.
Screening C[C@H](CO)N1C[C@H](C)[C@H](CN(C)S(=O)(=O)c2ccc(Cl)cc2)Oc2c(NC(=O)Nc3ccc(F)cc3)cccc2C1=O returned CD40 NFkB inh 85*[25 µM].
O=C(Cc1cccnc1)N1[C@H](CO)[C@H]2c3ccccc3NC[C@H]21 was read as CD40 NFkB inh -3[25 µM].
Screening CCCC#Cc1ccc([C@@H]2[C@@H](C#N)N(S(C)(=O)=O)[C@@H]2CO)cc1 returned CD40 NFkB inh -4[25 µM].
`Cc1ccc(-c2c(C#N)c(N)nc3c2CCCC3)o1` gave CD40 NFkB inh 5.
For C[C@@H]1CN([C@@H](C)CO)C(=O)c2c(c3ccccc3n2C)-c2ccccc2CO[C@H]1CN(C)C(=O)c1cc(Cl)cc(Cl)c1 the results were CD40 NFkB inh 29[25 µM].
Screening c1ccc2c(c1)oc1c(Nc3ccc4c(c3)OCCO4)ncnc12 returned CD40 NFkB inh -70.
CC(=O)N(C)C[C@@H]1Oc2c(N)cccc2C(=O)N(C)C[C@@H]1C was read as CD40 NFkB inh -6.
`CC(C)(C)[C@H](N)C(=O)N[C@H]1CCC2C3CC=C4C[C@@H](O)CC[C@]4(C)C3CC[C@@]21C` (stereo not given in full) gave CD40 NFkB inh 103*.
O=C1CCC(C(=O)OCC(=O)c2ccccc2)N1 (stereo not given) was read as CD40 NFkB inh 11.
`CC(=O)N(C)C[C@H]1Oc2c(cccc2N(C)C)C(=O)N(C)C[C@@H]1C` gave CD40 NFkB inh 5.
`O=C(c1cccnc1)N1C[C@H]2[C@@H](c3ccccc31)[C@@H](CO)N2C(=O)C1CCCCC1` gave CD40 NFkB inh 1.
Screening C[C@@H]1CN([C@H](C)CO)C(=O)c2cccc(NC(=O)Nc3ccc(F)cc3)c2O[C@H]1CN(C)C(=O)Nc1ccc2c(c1)OCO2 returned CD40 NFkB inh -7.
`C(=NN1CCCCCC1)c1ccc2ccccc2n1` gave CD40 NFkB inh 77*.
For C[C@H]1CN([C@@H](C)CO)C(=O)c2c(c3ccccc3n2C)-c2ccccc2CO[C@H]1CN(C)Cc1ccc(C(F)(F)F)cc1 the results were CD40 NFkB inh 4.
CCc1nnc(NC(=O)C2Cc3ccccc3CN2S(=O)(=O)CC)s1 (stereo not given) was read as CD40 NFkB inh -20.
For CSCCC(NC(=O)OC(C)(C)C)C(=O)Oc1ccc2c(=O)c(-c3ccc4c(c3)OCCO4)coc2c1 (stereo not given) the results were CD40 NFkB inh -3.
Screening NCC[C@H]1CC[C@@H](NC(=O)Cc2ccncc2)[C@H](CO)O1 returned CD40 NFkB inh -6[25 µM].
Screening NC(=O)c1ccc(C23CC4CC(CC(C4)C2)C3)o1 returned CD40 NFkB inh -1.
`CNC[C@H]1Oc2c(NS(C)(=O)=O)cccc2C(=O)N(C)C[C@H]1C` gave CD40 NFkB inh -1.
`O=C(CS(=O)(=O)c1ccc(F)cc1)N1CCN(c2ccccc2)CC1` gave CD40 NFkB inh -22.
`Cc1ccccc1-c1ccc(C2[C@@H]3CN(C(=O)C4CCC4)C[C@H]2N3)cc1` (stereo not given in full) gave CD40 NFkB inh 5.
C[C@@H]1CN([C@H](C)CO)C(=O)c2ccccc2-c2ccccc2CO[C@H]1CN(C)C(=O)[C@H](C)c1ccccc1 was read as CD40 NFkB inh 0.
C=C(CC)C(=O)c1ccc(OCC(=O)O)c(Cl)c1Cl was read as CD40 NFkB inh 41*.
`O=C(C[C@@H]1C[C@H]2c3cc(NC(=O)C4CCC4)ccc3O[C@H]2[C@@H](CO)O1)NCCc1ccccc1` gave CD40 NFkB inh -18[25 µM].
`CC(C)COC(=O)N(C)C[C@@H]1OCc2ccccc2-c2ccccc2C(=O)N([C@H](C)CO)C[C@@H]1C` gave CD40 NFkB inh -2[25 µM].
Screening COc1cc2c(cc1OC)C(=O)CCS2 returned CD40 NFkB inh 7.
`O=C(c1ccc(-c2ccc([N+](=O)[O-])cc2)o1)N1CCCCCCC1` gave CD40 NFkB inh -3.

Assay outcomes as filed in PubChem.
